Source: PubChem
In the library only some 1.8% were active in any assay of this set; here they are far more common.
TrxR1 inh = inhibitors of rat thioredoxin reductase 1. O89049. recombinant rTrxR1, NADPH fluorescence consumption, selenite substrate. Potency, µM (series often up to 114 µM), for the others: at the highest dose activity change, negative = inhibition, most hits filed as inhibitors. hit rate 1% among 390,000. AID 588453; note: nearly all actives have a fitted effect of over 65% in size
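Rat TrxR1 (90 nM in the dispensed reagent) was pre-reduced with 400 uM NADPH for 5 min at room temperature, then incubated with compound for 15 min. After 400 uM selenite was added, NADPH fluorescence (Ex 340/Em 450 nm) was followed for 8 min.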
TrxR1 substrate = is turned over as a substrate by rat TrxR1; O89049; purified TrxR1 substrate turnover, NADPH consumption readout; Potency, µM (titrated, usually from 114 µM), without a hit: at the highest dose activity change, negative = substrate turnover; hit rate 0.01% among 390,000; AID 588456; note: nearly all actives have a fitted effect of over 50% in size
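Rat TrxR1, dispensed at 90 nM, was prereduced with 400 uM NADPH (final) for 5 min at ~22 deg C, then incubated with compound 15 min before 400 uM selenite. A first-read NADPH fluorescence drop versus no-compound background flagged substrates.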
GCN5L2 inh = blocks human GCN5L2 histone acetyltransferase; Q92830; GCN5L2 HAT assay, ThioGlo1 CoA-SH fluorescence; Potency, µM (titrated, usually from 58.9 µM), inactives show at the highest dose activity change, negative = inhibition, usual class: inhibitors; hit rate 0.21% among 390,000; AID 504327
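GCN5L2 (20 nM) in 50mM HEPES pH 7.5, 0.1mM EDTA, 0.01% Tween-20 preincubated 15 min with compounds at room temperature. Reaction started with H3(1-25) 75uM, acetyl-CoA 70uM, ThioGlo1 50uM; CoA-thiol fluorescence (Ex340/Em540) read at 0 and 20 min.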
VDR inh = blocks the human vitamin D receptor; P11473; VDR-SRC2-3 peptide fluorescence polarization, 2 h; Potency, µM, inactives show max response, negative = inhibition, actives largely listed as inhibitors; hit rate 0.93% among 400,000; AID 504847
Target sequence (P11473 whole entry, looked up): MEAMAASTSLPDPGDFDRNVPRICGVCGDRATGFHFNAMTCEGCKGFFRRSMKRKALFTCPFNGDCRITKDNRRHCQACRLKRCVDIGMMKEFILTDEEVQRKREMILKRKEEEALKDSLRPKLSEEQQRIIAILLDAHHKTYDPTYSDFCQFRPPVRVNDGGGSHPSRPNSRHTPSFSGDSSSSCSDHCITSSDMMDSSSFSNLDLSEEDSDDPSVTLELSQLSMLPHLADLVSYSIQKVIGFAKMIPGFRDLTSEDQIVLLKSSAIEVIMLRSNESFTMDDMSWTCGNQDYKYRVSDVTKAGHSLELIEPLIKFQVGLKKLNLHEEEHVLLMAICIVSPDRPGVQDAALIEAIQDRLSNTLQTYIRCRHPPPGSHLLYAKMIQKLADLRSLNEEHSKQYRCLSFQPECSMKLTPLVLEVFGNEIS
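FP read-out; VDR + SRC2-3 coactivator peptide; 23 nl compound by pintool; 2 h RT incubation; reagents held at 4 deg C, protected from light.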
* = called active by the depositor; i = inactive; ? = inconclusive; . = no result given; ! = a repeat was not active; [ ] = another dose, or the depositor's remark. Calls come from the whole dose curve; as a rule, active = well fitted curve in the direction sought with a large enough effect; inconclusive = small, poorly fitted or top-dose-only effect, or another doubt; inactive = no such curve, though single readings can be large; an effect the other way counts as inactive or inconclusive. % is set by controls: 0 for no effect and ±100 for the full control effect; potency is the fitted concentration of half-maximal effect.

SMILES | TrxR1 inh | TrxR1 substrate | GCN5L2 inh | VDR inh
Cn1c(CS/C(N)=N/N=C/c2ccccc2)c(Br)c(=O)n1-c1ccccc1 | 51%[57.1 µM] | -4% | -16% | 50µM*
Cc1cc(C)c(/C=C(\C#N)C(N)=S)c(C)c1 | 6% | 1% | 1% | -25%
COc1ccc(/C=C(\C)C(=O)NO)cc1 | 6% | 3% | . | .
OC(C[n+]1c(Cl)ccc2ccccc21)c1ccccc1 (configuration not stated) | 40µM* | 15% | . | .
CN(C)S(=O)(=O)c1cccc(NC(=O)COC(=O)c2ccc([N+](=O)[O-])o2)c1 | 25µM* | -7% | -1% | -7%
COc1cc(/C=C2/C(=O)NN(c3ccc(Cl)c(Cl)c3)C2=O)cc([N+](=O)[O-])c1O | -23% | -21% | -6% | 56µM*
CC(NS(=O)(=O)c1ccc2c(c1)OCCO2)c1ccccc1 (configuration not stated) | 7%[57.1 µM] | 4%[57.1 µM] | -6% | -1%
CSc1nnc2c3ccccc3n(CCc3ccccc3)c2n1 | -21% | -15% | -6% | -7%
O=c1cc(Br)c(O)c(Br)cc1Br | 3.2µM* | -3% | . | ?
Cc1ccc(-c2cc(-c3ccc(F)cc3)c(C#N)c(N)n2)o1 | 16µM* | 81% | -15% | ?
CCOC(=O)c1ccc(C#Cc2ccc3c(c2)C(C)(C)CCS3)nc1 | . | . | -6% | -18%
COC(=O)C1=C(C(=O)OC)C(c2ccc(OC)c(OC)c2)c2sc(=O)[nH]c2S1 (configuration not stated) | -30%[57.1 µM] | 2%[57.1 µM] | ? | 79µM*
CCN(CC)c1ccc(C=Nc2ccccc2)c(O)c1 | 4%[57.1 µM] | -10%[57.1 µM] | -8% | -17%
CCCCCc1ccc(-c2cn(Cc3ccc4c(c3)C(=O)c3ccccc3C4=O)nn2)cc1 | 12% | -2% | . | .
Cc1ccc(NC(=O)CN2CCCN(S(=O)(=O)c3ccc(Br)s3)CC2)cc1 | 71µM* | -9% | 4% | -13%
Cc1ccc2c(=O)c3cccc(CC(=O)O)c3oc2c1C | . | . | -23% | 4%
CCCc1cc(=O)oc2c3c(c(Cl)cc12)OCN(CCCO)C3 | . | . | 13µM* | .
Cc1ccc2c(c1)C(=O)C(=O)N2Cc1ccccc1 | 20% | 3% | -5% | 79µM*
N#C/C(=C/c1ccc(F)cc1)C(N)=S | -6%[57.1 µM] | 5%[57.1 µM] | -11% | 89µM*
CC1(C)C(O)C=C[C@@]2(C)C1CC(=O)O[C@@]1(C)C3=CC(=O)OC(c4ccoc4)[C@]3(C)CCC21 (some centres not stated) | . | . | -6% | 45µM*
Cc1cc[n+]2c3c(cccc13)CCC2 | -2% | 32% | -3% | 50µM*
Cc1cc(NC(=O)Nc2ccc(N(C)C)cc2)c2cc(F)cc(F)c2n1 | . | . | 0% | 18µM*!
C[C@@H](CCc1ccccc1)NC[C@H](O)c1ccc(O)c(C(N)=O)c1 | . | . | -2% | -16%
Cc1cc(C)nc(SCC(=O)O)n1 | 8% | -5% | -5% | -15%
O=c1ccn(C2OC(COP(=O)(O)OP(=O)(O)OP(=O)(O)O)C(O)C2O)c(=O)[nH]1 (configuration not stated) | . | . | -24% | -6%
SMILES | TrxR1 inh | TrxR1 substrate | GCN5L2 inh | VDR inh
COc1ccc(Oc2nnc(-c3ccc(C)cc3)c3ccccc23)cc1 | 31% | 8% | -11% | 1%
CCOc1ccc2[nH]c(=O)c(CN(Cc3ccco3)Cc3nnnn3Cc3ccccc3)cc2c1 | 14µM* | 23% | ? | -6%
CCCc1cc(=O)oc2c(CN3CCCC3)c(O)c(Cl)cc12 | -102% | i | ? | 7%
COc1ccc(-c2noc(CSc3nc4ccccc4[nH]3)n2)cc1OC | 6% | -6% | -5% | 1%
COc1cccc(NC(=O)CSC(N)=O)c1 | 21% | -13% | -23% | 22µM*
CCC1OC(=O)C[C@@H](O)[C@H](C)[C@@H](OC2OC(C)CC(N(C)C)C2O)[C@@H](CC=O)C[C@@H](C)C(=O)/C=C/[C@]2(C)OC2C1C (some centres not stated) | . | . | -4% | -3%
O=C(NCc1ccco1)c1ccccc1NS(=O)(=O)c1cccs1 | -34% | -2% | -1% | -12%
Cc1ccc(-n2c(CCC(=O)O)ccc2-c2cccs2)cc1C | 45µM* | 15% | -4% | ?
CN(C)CC1CCn2c(c(C3=C(c4cn(C)c5ccccc45)C(=O)NC3=O)c3ccccc32)C1 (configuration not stated) | . | . | 42% | 1%
Cc1cc(C)n(CCC(=O)Nc2ccc(Cl)cc2)n1 | 19%[57.1 µM] | 8%[57.1 µM] | -4% | 11%
CCOC(=O)c1cc2c(=O)n3ccccc3nc2n(Cc2ccco2)c1=NC(=O)c1ccccc1OC | 17%[57.1 µM] | 119% | -5% | 56µM*!
CCC(=O)N(CCC(c1ccco1)C(C)C)Cc1ccccc1 (configuration not stated) | 7%[57.1 µM] | -4%[57.1 µM] | -8% | ?
O=C(N/N=C/c1ccc(N2CCOCC2)o1)c1ccccc1[N+](=O)[O-] | 8.9µM* | -18% | -15% | ?
Cc1onc(-c2ccc(Br)cc2)c1C(=O)Nc1ccc(Br)cc1F | 2%[57.1 µM] | -4%[57.1 µM] | -2% | 2%
O=C(NCc1ccco1)c1cccc2c1C(=O)c1ccc(/C=C/c3ccccc3)cc1S2(=O)=O | 22µM* | -2%[57.1 µM] | ? | ?
Cc1ccc(-c2nc(CS(=O)CC(=O)N3CCN(c4ccc(F)cc4)CC3)c(C)o2)cc1 (configuration not stated) | ? | 7% | 1% | ?
Cc1ccc(-c2cc(-c3ccc(C)o3)nc(N)c2C#N)cc1 | 50µM* | 78% | ? | ?
CCOC(=O)Cc1csc(NC(=O)NC2(C(F)(F)F)Oc3ccc(Cl)cc3O2)n1 (configuration not stated) | 8.9µM* | 8%[57.1 µM] | 0% | ?
Cc1nc2ccn(Cc3cccnc3)c(=O)c2cc1C(=O)NCc1ccccc1 | 5%[57.1 µM] | 15%[57.1 µM] | -3% | 10%
O=C(C[n+]1ccccc1)c1ccc(O)c(O)c1 | -11% | -9% | . | .
CCN(CC)CCN(C(=O)CCS(=O)(=O)c1ccccc1)c1nc2cc3c(cc2s1)OCO3 | 14µM* | -1% | -6% | -11%
COC(=O)C1=C(C)NC(C)=C(C(=O)OCCCN2CCC(c3ccccc3)(c3ccccc3)CC2)C1c1cccc([N+](=O)[O-])c1 (configuration not stated) | . | . | -20% | -1%
O=C1CC(Sc2nnc(-c3ccccc3O)o2)C(=O)N1c1ccccc1 (configuration not stated) | ? | 7% | -13% | 14%
O=C(/C=C/c1ccoc1)c1ccccc1O | 7% | 4% | -2% | -20%
CO[C@H]1/C=C/O[C@@]2(C)Oc3c(C)c(O)c4c(O)c(c5c(c4c3C2=O)NC2(CCN(CC(C)C)CC2)N=5)=NC(=O)/C(C)=C\C=C\[C@H](C)[C@H](O)[C@@H](C)[C@@H](O)[C@@H](C)[C@H](OC(C)=O)[C@@H]1C | -11% | -9% | 11% | 40µM*!
SMILES | TrxR1 inh | TrxR1 substrate | GCN5L2 inh | VDR inh
O=C(/C=C/c1cccc([N+](=O)[O-])c1)Nc1cccc(NC(=O)c2ccco2)c1 | -17% | -15% | -13% | 1%
Cc1cc(C(=O)c2ccccc2)c(NC(=O)CCl)s1 | 20µM* | -7% | -8% | -20%
O=C(Nc1nc2n(n1)C(c1ccccc1)C=C(c1ccccc1)N2)c1ccccc1 (configuration not stated) | 56µM* | 10% | -15% | 1%
Cc1cc(C)nc(Sc2nc(Cl)nc(N(c3ccccc3)c3ccccc3)n2)n1 | ? | -16% | 40% | 22µM*
Cc1nnc(SCC2=C(C(=O)O)N3C(=O)C(NC(=O)COc4ccc(F)cc4)C3SC2)s1 (configuration not stated) | 4µM* | -4% | -7% | 79µM*
Cc1ccc(S(=O)(=O)N2CCOCC2)cc1NC(=O)CSc1ccc(Cl)cc1 | 23% | 3% | 0% | -22%
CN(C)c1ccc(C(I)C(I)c2ccnc3ccccc23)cc1 (configuration not stated) | ? | 2% | . | .
COc1ccc(Br)cc1CNCc1c(C(=O)O)c(C)n(Cc2ccccc2C)c1C | -17% | -9% | -3% | 8%
